Shown are actives, neighbours in structure and some others; about 3% of the full set was active somewhere.
IkB signaling: IkB pathway inhibition in ABC-DLBCL cells; ABC-DLBCL IkBa-CBG/CBR dual luciferase ratio, 4 h; response scale: scaled: untreated 0%, proteasome inhibitor 100%; Potency, µM (doses to about 57.1 µM), without a hit: top-dose IkBa stabilization activation; 110,000 tested, 0.04% active; AID 445; active means well fitted curve in the direction sought with a large enough effect in the signal ratio, not every such curve was filed as active; inconclusive means small, poorly fitted or top-dose-only effect, or a change in a side signal; the % refers to the signal ratio;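 further: the direction sought is a rising ratio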
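In this assay, an IκBα–CBG68 fusion accumulates when IKK-driven degradation is blocked; native CBR normalizes for cell number. OCI-Ly3 cells were treated 4 h with compound and doxycycline, then green and red light read after Chroma-Glo addition.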
Peg3 imprint: induces erasure of genomic imprints in mouse ES cells; mouse ES Peg3-LacZ reporter, beta-gal luminescence, 40 h; Potency, µM (top dose mostly 60.7 µM), without a hit: at the highest dose activity change, positive = activation, most hits filed as activators; 110,000 tested, 0.02% active; AID 1948
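Readout: BetaGlo luminescence (5 min, room temp) for LacZ from the normally silent maternal Peg3 allele in female Peg3LacZ-Neo ES cells. Cells 300/well, 40 h, 37C, 5% CO2. Data normalized per plate to negative controls.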
p53ts 39C kill: cytotoxicity in p53ts cells at nonpermissive temperature; H1299-p53A138V viability at 39C, ATP luminescence, 24 h; Potency, µM (titrated, usually from 46.1 µM), for the others: top-dose activity change, negative = cell killing, most hits filed as cytotoxic; 130,000 tested, 1.5% active; AID 902; further: on the % scale 0 is the no-effect control and ±100 the full control effect; nearly all actives have a fitted effect of over 55% in size
CRE Fsk mod: modulators of forskolin-stimulated CRE signaling in CHO cells. CHO CRE-bla reporter (cAMP response element driving beta-lactamase), forskolin EC10, beta-lactamase ratio. Potency, µM (doses to about 38.2 µM), without a hit: top-dose activity change, negative = inhibition, hits mostly activators. 71,000 tested, 2.5% active. AID 662; active means well fitted activation curve with a large enough effect in the signal ratio, with a control signal flat, not every such curve was filed as active; inconclusive means small, poorly fitted or top-dose-only effect, or effect the other way, or a change in a side signal; the % refers to the signal ratio; further: % of control where 0% means no effect
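Beta-lactamase reporter under a cAMP responsive element in CHO cells; compounds tested in titration series against EC10 NKH 477, 3 h at 37 °C. Read-out: CCF4 FRET ratio 460nm/530nm (excitation 405nm) giving %Activity, fitted to AC50.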
p53ts 32C tox: cytotoxicity in p53ts cells at permissive temperature. H1299-p53A138V at 32C, ATP luminescence viability, 24 h. Potency, µM (top dose mostly 46.1 µM), inactives show at the top dose activity change, negative = cytotoxicity, hits mostly cytotoxic. 130,000 tested, 0.93% active. AID 924;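 further: 0% = DMSO and -100% = full killing by reference compound; nearly all actives have a fitted effect of over 55% in size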
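H1299-p53 A138V cells (temperature-sensitive p53) exposed 24 h to up to 46 uM compound at 32C, where p53 is wild-type in conformation. Viability read as ATP luminescence and normalised to DMSO and 100 uM tamoxifen. AC50 fitted with the Hill equation.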
The depositor's hits bear a star; u = inconclusive; x = no result given; [ ] = remark or other dose. Unless noted, the call rests on the fitted dose curve; in most records, active means well fitted curve in the direction sought with a large enough effect; inconclusive means small, poorly fitted or top-dose-only effect, or another doubt; inactive means no such curve, though single readings can be large; an effect the other way counts as inactive or inconclusive. Potency means the concentration at half of the fitted maximal effect.

SMILES	IkB signaling	Peg3 imprint	p53ts 39C kill	CRE Fsk mod	p53ts 32C tox
CC(=O)Nc1ccc(NC(=O)CC(C)n2ccc(C)n2)cc1 (centres undefined)	u	-8%[10.9 µM]	-6%	x	-2%
Cc1cccc(OCC(=O)Nc2ccc(Cl)c(-c3nc4ccccc4[nH]3)c2)c1	u	-15%[10.9 µM]	22%	x	11%
O=C(CCCn1c(=O)c2ccccc2n(Cc2cccc(Cl)c2)c1=O)NCCc1ccc(Cl)cc1	5%	-11%[10.9 µM]	u	x	-18%
CCCCNC(=O)c1cc2c(=O)n3cccc(C)c3nc2n(Cc2ccncc2)c1=N	-1%	5%	-6%	3.2µM*	-2%
COCCn1c(-c2ccco2)nc2nc3ccccc3nc21	3%	-37%	-11%	7.9µM*	-13%
CCOC(=O)c1c(NC(=O)c2ccco2)sc2c1CCCCC2	10%	-19%	-13%	10µM*	13%
COc1ccc(-c2coc3cc(O[C@@H]4O[C@@H](CO)[C@@H](O)[C@@H](O)[C@H]4O)cc(O)c3c2=O)cc1	0%[11.4 µM]	x	x	10%	x
Cc1nn(-c2ccc(F)cc2)c2sc(C(=O)N3CCCCCC3)cc12	-1%	-1%	-10%	1µM*	3%
CCc1ccc(C(=O)c2cn(CC(=O)Nc3cc(OC)cc(OC)c3)c3ccc(CC)cc3c2=O)cc1	u	-20%[10.9 µM]	13µM*	x	-5%
CCc1nn(CC(=O)NCc2ccccc2)c(=O)c2cccn12	-2%	-16%[10.9 µM]	20µM*	x	-24%
CN(C)S(=O)(=O)c1ccc(Nc2ccc(O)c3c2C(=O)c2c([N+](=O)[O-])ccc(O)c2C3=O)cc1	4%[11.4 µM]	u	-3%[9.22 µM]	14%[7.6 µM]	-4%[9.22 µM]
CC(C)CS(=O)(=O)c1oc(-c2ccc(F)cc2)nc1S(=O)(=O)c1ccccc1	u	-42%[10.9 µM]	2.5µM*	x	10µM*
Cc1nc2ccccc2c2oc(C(=O)N3CCc4ccccc43)cc12	-5%	-5%	1%	0.4µM*	-1%
Nc1ccc(O)c(-c2nc3ccccc3s2)c1	u	-86%	-24%	4%	-11%
Cc1csc(=NC(=O)c2ccccc2)n1C	x	x	-21%	x	-25%
Oc1ccc(O)cc1	2%	10µM*	12%	u	-2%
Cc1ccc(CNC(=O)Cn2nc(C)n3cccc3c2=O)cc1	0%	-14%[10.9 µM]	-10%	x	4%
COCCn1c(-c2cc(OC)c(OC)c(OC)c2)nc2nc3ccccc3nc21	-1%	0%	-2%	u	0%
COc1cc(-c2nnc(SCC(=O)NC(C)C)o2)cc(OC)c1OC	0%	11%[10.9 µM]	-15%	x	-7%
CN(C)c1nc(OCCOC(=O)c2ccccc2)nc(N(C)C)n1	0%	-19%	-7%	5µM*	10%
C=CCc1c(C)nc(SC)nc1Nc1ccc(C(C)=O)cc1	u	-11%	-1%	10µM*	0%
CCOc1ccc(C(=O)c2cn(CC(=O)Nc3ccc(F)cc3)c3cc4c(cc3c2=O)OCCO4)cc1	u	-21%[10.9 µM]	-7%	x	1%
Cc1ccc(NC(=O)c2nc(S(=O)(=O)Cc3ccc(F)cc3)ncc2Cl)cc1C	u	-40%[10.9 µM]	2.5µM*	x	16µM*
COc1ccc(C2=CC(c3cc(Br)ccc3F)n3c(nc4ccccc43)N2)cc1 (centres undefined)	23%	-17%[10.9 µM]	10µM*	x	16µM*
C=C1C(=O)O[C@@H]2[C@H]3O[C@]3(C)CCC=C(C)CC[C@@H]12	u	-31%	13µM*	u	13µM*
SMILES	IkB signaling	Peg3 imprint	p53ts 39C kill	CRE Fsk mod	p53ts 32C tox
COc1cc(C2=NOC(C(=O)NCc3ccc(F)cc3)C2)cc(OC)c1OC (centres undefined)	u	-20%	-6%	u	0%
CN1CCN(c2ncc3nc(CCc4ccccc4)c(=O)n(CCc4ccccc4)c3n2)CC1	1%[11.4 µM]	-11%	u	u	u
COc1cccc(C(=O)N2c3ccc(C)cc3C(C)(c3ccccc3)CC2(C)C)c1 (centres undefined)	u	-15%[10.9 µM]	-28%	x	0%
CC(C)OC(=O)C(C#N)c1nc2ccccc2nc1N1CCCC1 (centres undefined)	x	x	9%	x	4%
COC(=O)c1ccccc1Nc1cc(C)nc2nc(C)nn12	-4%	-16%	7%	13µM*	-3%
O=C(/C=C/c1ccc(OCc2ccccc2)cc1)c1cccs1	x	-19%	4%	x	u
COc1cc(NC(=O)c2cc3c(C)nc4ccccc4c3o2)cc(OC)c1OC	13%	-20%	2%	1.6µM*	-4%
O=C(O)c1coc2ccccc12	0%	-2%	-7%	-10%	-2%
S=c1nc[nH]c2nc[nH]c12	x	4%	7.9µM*	x	u
COc1cc(NC(=O)c2ccc(NC(=O)N3CCSc4ncccc43)cc2)cc(OC)c1	u	7%[10.9 µM]	-25%	x	-11%
CCOc1ccc(C(=O)Nc2ccc3c(c2)OCO3)cc1OCC	-7%	-12%	1%	-5%	5%
CCNc1ncc2nc(C)c(=O)n(CCC#N)c2n1	2%[11.4 µM]	u	-10%	13µM*	-6%
CN(C)c1ccc(/C=N/n2ncc3ccccc32)cc1	u	-69%	16µM*	u	13µM*
CCN(c1ccccc1)c1nnc(NC(=O)Nc2cccc(Br)c2)s1	u	-3%[10.9 µM]	-14%	x	3%
COc1ccc(N2C(=O)C(CC(=O)Nc3ccccc3)N(CCC3=CCCCC3)C2=O)cc1 (centres undefined)	1%	2%[10.9 µM]	-24%	x	-5%
CCc1nn(CC(=O)Nc2ccc(C)c(F)c2)c(=O)c2cc3cc(C)ccc3n12	-1%	14%[10.9 µM]	32µM*	x	3%
N#C/C(=C/c1ccc(N2CCOCC2)o1)c1nc2ccccc2[nH]1	x	x	u	x	16µM*
COc1ccc(-c2noc(CCN3C(=O)c4ccccc4C3=O)n2)cc1OC	0%	0%	4%	3.2µM*	5%
Cc1oc2ccc(O)c(CN(C)Cc3ccccc3)c2c1C(=O)Nc1cccc(C(F)(F)F)c1	u	-8%[10.9 µM]	20µM*	x	14µM*
Cc1cc(O)c(C(C)(C)C)cc1Sc1cc(C(C)(C)C)c(O)cc1C	u	-28%	16µM*	u	12%[1.84 µM]
Cn1c(=O)n(C)c2cc(NC(=O)c3cc4ccccc4o3)ccc21	u	-25%	-15%	10µM*	6%
COc1ccc2cc3c(N)c(C(=O)NCc4ccco4)sc3nc2c1	-1%	-26%	-19%	13µM*	-13%
COc1ccc(CCn2c(N)c(S(=O)(=O)c3cccs3)c3nc4ccccc4nc32)cc1OC	3%	-15%	2%	u	3%
Clc1cccc(-c2cc3nc4c(c(N5CCNCC5)n3n2)CCCC4)c1	x	x	-15%	x	-14%
COc1ccc(C)cc1Nc1cc(C)nc2nc(C)nn12	-4%	-22%	5%	10µM*	-3%
CC(CNC(=O)c1ccc(Cn2c(SCc3ccccc3)nc3cccnc32)cc1)c1ccccc1 (centres undefined)	x	x	x	x	-28%
O=C1c2ccc(O)c(O)c2C(=O)c2c(O)ccc(O)c21	x	-18%	5µM*	x	u

Screens from PubChem.
